RTF Ca sens act: increases calcium sensitivity of human cardiac regulated thin filaments. P19429+P45379. 0.24% of 340,000 active. activation, % at 7.2 µM. IANBD-labeled TnC RTF fluorescence at EC20 calcium; 0% EC20 calcium, 100% full calcium. AID 493008;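 active means activation above the mean over all tested compounds plus 3 SD, cut at about 30% in these data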;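 further: rise in fluorescence read as greater calcium sensitivity of cardiac thin filaments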
RTF Ca sens inh: cardiac RTF calcium desensitization; P19429+P45379; IANBD-labeled cardiac RTF, Ca2+ fluorescence; inhibition, % at 7.15 µM; 0.12% of 340,000 active;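 active means inhibition above the mean inhibition of all tested compounds plus 3 SD, cut at about 17% in these data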;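 further: assay run at fixed EC70 calcium of 1.6 mM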
BCLXL inh: blocks human Bcl-xL binding to Bim BH3 peptide; inhibition, % at 10.9 µM; Q07817; GST-Bcl-xL / FITC-Bim BH3 peptide fluorescence polarization; 0.7% of 320,000 active;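 active means inhibition above the mean of all tested compounds plus 3 SD, cutoff set per campaign, cut at about 30% in these data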;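 further: 0% = DMSO wells and 100% = unlabeled Bim-BH3 peptide competitor; inhibitors lower millipolarization by displacing the labeled peptide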
Target sequence (Q07817 whole entry, looked up): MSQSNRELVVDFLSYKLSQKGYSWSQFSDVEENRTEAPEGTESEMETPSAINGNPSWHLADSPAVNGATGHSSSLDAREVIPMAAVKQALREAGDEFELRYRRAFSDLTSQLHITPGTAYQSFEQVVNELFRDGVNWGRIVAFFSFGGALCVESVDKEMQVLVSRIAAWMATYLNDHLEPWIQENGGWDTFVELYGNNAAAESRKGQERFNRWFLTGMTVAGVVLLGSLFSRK
eLon inh: inhibitors of E. coli Lon protease | purified E. coli Lon protease, fluorescence polarization | inhibition, % at 7.94 µM | 0.42% of 360,000 active; in the data active means inhibition above about 13%, passing the limit was not always enough;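 further: 0% = enzyme with probe and DMSO and 100% = no enzyme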
GLD-1 RNA inh: GLD-1-TGE RNA interaction inhibition (C. elegans) | Q17339 | purified GLD-1 + fluorescein TGE RNA, fluorescence polarization | inhibition, % at 5.96 µM | 0.44% of 320,000 active | AID 2280;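 active means percent inhibition above a per-plate cutoff, the plate mean of test compounds plus 3 SD, cut at about 30% in these data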;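 further: 0% = DMSO wells with GLD-1 and probe and 100% = wells lacking GLD-1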
* hit, by the source's call. Sampled rows, rich in hits. Any-hit rate of the full collection: about 1.2%.

Screening CC(C)(C)C1CC=C2C(C#N)=C(N)C(C#N)(C#N)C(c3cccs3)C2C1 (stereo not given) returned BCLXL inh 60* and GLD-1 RNA inh 62*.
For Cc1ccccc1NC(=S)N/N=C1\CC(C)(C)Oc2ccc(O)cc21 the results were RTF Ca sens act -2, RTF Ca sens inh -4, BCLXL inh 82*, eLon inh -7 and GLD-1 RNA inh 4.
For CCC(C)[C@H](NC(=O)NCCC1=CCCCC1)C(=O)OC (stereo not given in full) the results were RTF Ca sens act -3, RTF Ca sens inh 3, BCLXL inh 3, eLon inh -4 and GLD-1 RNA inh 0.
`Nc1ccc2nc(CCc3ccccc3)[nH]c2c1` gave RTF Ca sens act 0, RTF Ca sens inh -2, BCLXL inh 7, eLon inh 0 and GLD-1 RNA inh 3.
Screening CC(O)c1nc2ccccc2n1CCOc1ccccc1 (stereo not given) returned RTF Ca sens act -2, RTF Ca sens inh -6, BCLXL inh 3, eLon inh -5 and GLD-1 RNA inh -2.
`c1coc(-c2nnc(-c3ccco3)nn2)c1` gave RTF Ca sens act 1, RTF Ca sens inh 2, BCLXL inh 43*, eLon inh 2 and GLD-1 RNA inh 8.
O=C(O)c1cc(Cl)ccc1-c1ccc(/C=C/c2cc(C(F)(F)F)[nH]c(=O)n2)o1 was read as RTF Ca sens act 448*, RTF Ca sens inh inactive, BCLXL inh 21, eLon inh -284 and GLD-1 RNA inh 24.
CC(=O)Nc1nonc1NC(=O)CSc1ccccn1 was read as RTF Ca sens act 2, RTF Ca sens inh 2, BCLXL inh 0, eLon inh -7 and GLD-1 RNA inh 83*.
For Cc1ccc(Cl)cc1NC(=O)COC(=O)C1CCCC1 the results were RTF Ca sens act 0, RTF Ca sens inh 4, BCLXL inh 3, eLon inh -1 and GLD-1 RNA inh 3.
`Cc1ccc(N2C(=O)c3cccc4c([N+](=O)[O-])ccc(c34)C2=O)c2cccnc12` gave RTF Ca sens act 0, RTF Ca sens inh -3, BCLXL inh 17, eLon inh 9 and GLD-1 RNA inh 13.
COCCOC(=O)c1c(C)oc2ccc(NS(=O)(=O)c3ccc(C)cc3)cc12 was read as RTF Ca sens act -1, RTF Ca sens inh 6, BCLXL inh 6, eLon inh 7 and GLD-1 RNA inh 1.
`O=C(CCCN1C(=O)/C(=C\c2ccco2)SC1=S)Nc1ccc(O)cc1C(=O)O` gave RTF Ca sens act -15, RTF Ca sens inh 10, BCLXL inh 39*, eLon inh -4 and GLD-1 RNA inh 0.
COc1cc(/C=C2\Oc3cc(O)ccc3C2=O)ccc1O was read as RTF Ca sens act 41*, RTF Ca sens inh -50, BCLXL inh 18, eLon inh -155 and GLD-1 RNA inh -26.
For Cc1ccc2c(COC(=O)C34CC5CC(CC(C5)C3)C4)cc(=O)oc2c1 the results were RTF Ca sens act 2, RTF Ca sens inh -17, BCLXL inh 2, eLon inh 1 and GLD-1 RNA inh 4.
`COc1ccc2c(c1)cc(C(=O)N[C@@H](Cc1ccccc1)C(=O)N[C@@H](C)C(=O)O)n2C` gave RTF Ca sens act 2, RTF Ca sens inh -2, BCLXL inh 1, eLon inh -8 and GLD-1 RNA inh 1.
Screening O=C1OC2(c3ccccc31)c1cc(I)c(O)c(I)c1Oc1c2cc(I)c(O)c1I returned BCLXL inh 88* and GLD-1 RNA inh 51*.
Screening Cc1ccnc(N2CCC(C(=O)Nc3ccc4c(c3)CCC4)CC2)n1 returned RTF Ca sens act -1, RTF Ca sens inh -4, BCLXL inh 1, eLon inh -6 and GLD-1 RNA inh -5.
`CC(C)(C)OC(=O)NCCCC1=CC2=CC(=O)C(C)(O)C(=O)C2=CO1` (stereo not given) gave BCLXL inh 34* and GLD-1 RNA inh 26.
For CCc1nnc(NC(=O)Cc2ccc(S(=O)(=O)N3CCCCC3)cc2)s1 the results were RTF Ca sens act 1, RTF Ca sens inh -1, BCLXL inh 0, eLon inh -5 and GLD-1 RNA inh 6.
`CCCCNc1cc(Cl)nc(N)n1` gave RTF Ca sens act 7, RTF Ca sens inh -9, BCLXL inh 30*, eLon inh -6 and GLD-1 RNA inh 12.
Screening CC(C)CCn1c(=O)c2sccc2n2c(CCCC(=O)N3CCN(c4ccccn4)CC3)nnc12 returned RTF Ca sens act -1, RTF Ca sens inh -4, BCLXL inh 71*, eLon inh -1 and GLD-1 RNA inh 3.
Screening CCN(CC)CCNC(=O)c1ccc2c(c1NCCO)C(=O)c1ccccc1C2=O returned BCLXL inh 16, eLon inh 1 and GLD-1 RNA inh 17.
O=c1c(CO)cc(CO)cc(CO)c1O was read as RTF Ca sens act 1, RTF Ca sens inh -17, BCLXL inh 4, eLon inh 8 and GLD-1 RNA inh 6.
C=CCC[C@H](Cc1ccc(F)cc1)C(=O)OC[C@@H](NC(=O)[C@@H](CC=C)CC(=O)N[C@@H](CO)Cc1ccccc1)C(C)(C)C was read as RTF Ca sens act 9, RTF Ca sens inh 2, eLon inh -3 and GLD-1 RNA inh 1.
O=C(NCc1ccccc1Br)c1cccc2c1C(=O)c1ccc(N3CCC(Cc4ccccc4)CC3)cc1S2(=O)=O was read as RTF Ca sens act 6, RTF Ca sens inh -2, eLon inh -23 and GLD-1 RNA inh 157*.
Screening Cc1ccc(S(=O)(=O)/N=C2/NC(=O)/C(=C\c3cc(Br)cc(Br)c3O)S2)cc1 returned RTF Ca sens act 63*, RTF Ca sens inh -92 and eLon inh -88.
Screening Nc1ccc(C(=O)Nc2cccc3ncccc23)cc1 returned RTF Ca sens act 2, RTF Ca sens inh -2, BCLXL inh 4, eLon inh 2 and GLD-1 RNA inh 3.
For Cc1cc(N2CCCC2)ccc1/C=C1/C(=O)N(C)C(=S)N1C the results were RTF Ca sens act 10, RTF Ca sens inh -2, BCLXL inh -62, eLon inh -38 and GLD-1 RNA inh -61.
`CCOC(=O)c1c(N)sc(=S)c2c1CCC2` gave RTF Ca sens act -16, RTF Ca sens inh 5, BCLXL inh 37*, eLon inh 7 and GLD-1 RNA inh 23.
CCOc1ccccc1-c1c2cc(O)c(=O)cc-2oc2cc(O)c(O)cc12 was read as RTF Ca sens act active, RTF Ca sens inh inactive and eLon inh 176*.
O=C(Nc1c2ccccc2nc2ccccc12)C(Cl)(Cl)Cl was read as RTF Ca sens act -13, RTF Ca sens inh -9, BCLXL inh 36*, eLon inh 9 and GLD-1 RNA inh 19.
Screening COC(CNC(=O)c1ccc2c3c(onc13)-c1ccccc1C2=O)OC returned RTF Ca sens act 0, RTF Ca sens inh -3, BCLXL inh active, eLon inh 31 and GLD-1 RNA inh active.
Cn1ccsc1=NC(=O)c1ccc(Cl)cc1 was read as RTF Ca sens act 3, RTF Ca sens inh 8, BCLXL inh -3, eLon inh 4 and GLD-1 RNA inh -3.
